Screens from PubChem.
This is a sample that favours compounds with a hit; in the whole collection about 2.2% have one here.
RTF Ca sens act – cardiac RTF calcium sensitivity activators, primary screen, biochemical, IANBD-TnC fluorescence, EC20 calcium; Troponin I, cardiac muscle (Homo sapiens) + Troponin T, cardiac muscle (Homo sapiens) + …; IANBD-labeled TnC RTF fluorescence at EC20 calcium; 0% EC20 calcium, 100% full calcium; activation, % at 7.2 µM; 340,000 tested, 0.24% active;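 active means activation above the mean over all tested compounds plus 3 SD, cut at about 30% in these data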;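 further: rise in fluorescence read as greater calcium sensitivity of cardiac thin filaments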
Myeloid diff MLP – induction of myeloid progenitor differentiation, primary screen, cell-based, flow cytometry, MLPCN library | 360,000 tested, 1% active | calls only at 10 µM | ER-HoxA9 myeloid progenitors, lysozyme-GFP differentiation;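 active means normalized GFP-positive differentiation at or above the plate's own cutoff, the solvent-only control mean plus 3 SD; inconclusive means no clear call, values can overlap the other calls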;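 further: cells exposed to compound for four days before flow analysis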
CRFR2-BP antag – antagonists of CRF-BP/CRF-R2 complex, primary screen, cell-based, HEK293, calcium dye fluorescence, uHTS. CRF-induced calcium fluorescence. inhibition, % at 11.8 µM. 350,000 tested, 0.59% active. AID 588475, 2011;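 active means inhibition of the ligand-induced calcium signal above about 50% at the single tested concentration, limit read from the data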
Cardiac RTF inh – cardiac RTF calcium sensitivity inhibitors, primary screen, biochemical, IANBD-TnC fluorescence, EC70 calcium | AID 493244, 2011 | 340,000 tested, 0.12% active | Troponin I, cardiac muscle (Homo sapiens) + Troponin T, cardiac muscle (Homo sapiens) + … | inhibition, % at 7.15 µM | IANBD-labeled cardiac RTF, Ca2+ fluorescence;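 active means inhibition above the mean inhibition of all tested compounds plus 3 SD, cut at about 17% in these data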;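 further: assay run at fixed EC70 calcium of 1.6 mM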
CRFBP-R2 agonist – agonists of CRF-BP/CRF-R2 complex, primary screen, cell-based, HEK293, calcium dye fluorescence, uHTS. CRF-binding protein / CRF receptor 2 complex (human). calcium dye fluorescence (FLIPR); percent of saturating CRF peptide response. activation, % at 13.2 µM. 350,000 tested, 0.46% active;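 active means activation of at least 50%, plus an integration ratio under a set limit after plate pattern correction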
A number is an active result; i = inactive; ? = inconclusive; nt = no result shown; + = active, no number.

SMILES	RTF Ca sens act	Myeloid diff MLP	CRFR2-BP antag	Cardiac RTF inh	CRFBP-R2 agonist
Cc1ccc(-c2ccc(/C=N/NC(=O)Cc3nnc(N)s3)o2)cc1Cl	i	i	i	i	i
CC1CN(C2CCN(C(=O)COc3ccc(Cl)cc3)CC2)CC(C)O1 (stereo not drawn)	i	i	i	i	i
CCNC(=O)N(C)[C@H]1C[C@H]2c3[nH]c4ccccc4c3CCN2C[C@H]1[C@H](C)O	nt	i	nt	nt	nt
Cc1ccc(F)c(CNC(=O)C2(C)CCCN2C(=O)C(C)C)c1F (stereo not drawn)	nt	i	nt	nt	nt
Cc1ccc(C)c(CN2CCN(c3ncccn3)CC2)c1	i	i	i	i	i
Cc1ccc(Sc2c(C=O)c3ccccc3n2C)cc1	i	nt	58	i	i
CCCCc1c(C)c(C#N)c2[nH]c3ccccc3n2c1=O	i	i	i	i	i
Cc1ccc(C(=O)CSc2nc(-c3ccccc3)ccc2C#N)cc1	i	+	i	i	i
Cc1cccc(N2C(=O)c3cccc4c(N)ccc(c34)C2=O)c1	+	i	i	i	268
CN(Cc1ccc([N+](=O)[O-])cc1)c1ccccc1	i	i	55.2	i	i
CCCCN1/C(=C/c2ccc3ccccc3[n+]2CC)Sc2ccccc21	nt	+	i	nt	128.1
OCC(O)C1OC(Oc2ccccc2)C(O)C(O)C1O (stereo not drawn)	i	i	i	i	i
O=C(C[C@H]1C/C=C\C[C@@H](Cc2ccc(F)cc2)C(=O)OC[C@@H]2CCCN2C1=O)NCCO	i	i	i	i	i
CCCCN1C(=O)C(=O)N(CC(=O)c2cc(C)n(C3CC3)c2C)C1=O	i	i	i	i	i
CSc1ccc(/C=C/C(=O)N2CCN(c3ccccn3)CC2)cc1	i	i	92	i	i
Cc1cc(-n2c(C)cc(C(=O)COc3ccc(F)c(F)c3)c2C)no1	i	i	i	i	i
CCN(CC)c1ccc(C=C2SC(=S)NC2=O)cc1	241	+	i	i	168
CC12CCC(C(=O)Nc3ncc([N+](=O)[O-])s3)(OC1=O)C2(C)C (stereo not drawn)	i	i	63.1	i	i
COc1ccc([C@H]2C(C#N)=C([S-])N[C@](C)(O)[C@@H]2[n+]2ccccc2)cc1	nt	+	i	nt	i
COc1cc(NC(=O)CSc2nccc(C)n2)c(C)cc1[N+](=O)[O-]	i	i	i	i	i
O=C(c1ccco1)N1CCN=C1SCc1ccccc1Cl	i	i	101	i	i
O=C(C1CCC1)N1CCc2cc(S(=O)(=O)NCC3COc4ccccc4O3)ccc21 (stereo not drawn)	i	i	i	i	i
CCCN(CCC)S(=O)(=O)c1cccc(C(=O)Nc2ccc3c(c2)OCO3)c1	i	i	i	i	i
CCc1ccccc1N(C1=NCCCS1)S(=O)(=O)c1ccc(C(C)(C)C)cc1	i	i	i	i	i
COc1ccccc1OCc1ccc(C(=O)NN)o1	i	+	i	i	i
SMILES	RTF Ca sens act	Myeloid diff MLP	CRFR2-BP antag	Cardiac RTF inh	CRFBP-R2 agonist
N#Cc1nc(Nc2cccc(Cl)c2)c2ncn(C3CCCC3)c2n1	i	nt	96.6	i	i
CCCCC[C@@H](/C=C/C1C(=O)C=C[C@H]1C/C=C\CCCC(=O)OC)OC(C)=O (stereo partly drawn)	i	i	i	i	i
Cc1ccc(OCCC(=O)O)cc1	i	i	85	i	i
Cc1ccc(-c2n[nH]c(=S)n2/N=C/c2cccn2C)cc1	i	i	51.8	i	i
CCC(C)[C@H](NC(=O)[C@@H]1Cc2c([nH]c3ccccc23)C2c3ccccc3C(=O)N21)C(=O)N1CCC[C@@H]1C(=O)O (stereo partly drawn)	i	i	i	i	i
Oc1ccccc1/C=N/Nc1cccc2cccnc12	i	+	i	i	i
COc1ccc(N2Cc3ccccc3C2=O)cc1	i	i	i	i	i
OCC(O)C1OC(Nc2ccc(Cl)cc2)C(O)C1O (stereo not drawn)	i	+	i	i	i
CCN(CC)CCCNc1ccc2ncn3c4ccc(O)cc4c(=O)c1c23	292	?	i	i	215
O=c1cc(-c2ccccc2)nc2c(-c3ccccc3)c(C(F)(F)F)[nH]n12	nt	i	53.5	nt	i
COc1ccc(N=C2SCC(=O)N2Cc2ccccc2)cc1	i	+	i	i	i
COc1cccc(CN2CCN(Cc3cc4ccccc4[nH]3)CC2CCO)c1 (stereo not drawn)	i	i	i	i	57
CC(C)C1Nc2c(O)cc(Cl)c([N+](=O)[O-])c2C2C=CCC21 (stereo not drawn)	i	i	59.5	i	i
Cc1c(O)c2c3c(cccc3c1O)C(=O)N(c1ccccc1)C2=O	51.7	i	i	i	168.4
O=C1c2ccccc2-c2onc3ccc(N4CCCC4)c1c23	396	+	i	i	83
Clc1ccc(-c2nnc(CSc3nnc(-c4cccs4)o3)o2)cc1	i	i	54	i	i
O=C1C=CN(C2OC(CO)C(O)C2O)C(=O)C1 (stereo not drawn)	nt	+	i	nt	i
COc1ccccc1OCCOCCOc1ccc(C)cc1Br	i	+	i	i	i
N#Cc1c(-c2ccccc2)nc(SCc2cccc(Cl)c2)[nH]c1=O	i	i	56	i	i
Cc1ccc(SCc2noc(-c3c(C)noc3C)n2)cc1	i	i	52.3	i	i
Cc1c(Cl)c([N+](=O)[O-])nn1CC(=O)NC1CCCCC1	i	i	98.5	i	i
COc1ccc(N(CC(=O)Nc2ccccc2C(N)=O)S(=O)(=O)c2ccc(C)c([N+](=O)[O-])c2)cc1	i	i	i	i	i
Cc1sc(NC(=O)C2CCCCC2C(=O)O)c(C(N)=O)c1-c1ccc(C(C)(C)C)cc1 (stereo not drawn)	i	i	i	i	104
O=C(COc1cccc2cccnc12)N/N=C/c1ccccc1O	i	i	i	i	i
CC(=O)Nc1cc(-c2ccc(C(=O)NC3CC3)cc2)cn2c(-c3ccc(F)c(Cl)c3)cnc12	nt	i	nt	nt	nt
SMILES	RTF Ca sens act	Myeloid diff MLP	CRFR2-BP antag	Cardiac RTF inh	CRFBP-R2 agonist
Cc1ccccc1/C=N/Nc1ccnc2cc(Cl)ccc12	i	i	i	i	i
O=C(NCCCO)/C(=C/c1ccc(-c2cccc([N+](=O)[O-])c2)o1)NC(=O)c1ccccc1	i	i	i	i	i
Fc1ccc(Br)cc1C1C=C(c2cccnc2)Nc2ncnn21 (stereo not drawn)	i	i	i	i	53.3
CCCn1nc([N+](=O)[O-])c(C(C#N)c2nc3ccccc3o2)c(Cl)c1=O (stereo not drawn)	i	i	74.4	i	i
Cc1cc(C(C#N)c2ccc(Cl)cc2)c(Cl)cc1NC(=O)c1cc(I)cc(I)c1O (stereo not drawn)	i	i	58	i	i
CCn1ncc(C2=NOC(C(=O)NCC(C)C)C2)c1C (stereo not drawn)	i	i	i	i	i
CC(OC(=O)c1ccccc1C(=O)N(C)c1ccccc1)C(=O)Nc1ccccc1[N+](=O)[O-] (stereo not drawn)	i	i	i	i	i
